# Screening results as filed in PubChem.
# Rows were chosen to be rich in hits. Some 12% of all compounds tested hit in one or more screens of this group.
# PLK1 PBD block: blocks phosphopeptide binding to human PLK1 polo-box domain | Plk1 PBD binding of FITC phosphopeptide, fluorescence polarization | Potency, µM, inactives show max response, negative = inhibition, most hits filed as inhibitors | 360,000 compounds, 2.8% hits; further: series mostly up to about 57 µM; nearly all actives have a fitted effect of over 65% in size
# Sfp PPTase inh: Sfp phosphopantetheinyl transferase inhibition; 310,000 compounds, 3.5% hits; Q9F4F7; Potency, µM, without a hit: largest response in the series, negative = inhibition, actives largely listed as inhibitors; Biochemical Sfp PPTase activity, qHTS; AID 1490;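 further: the enzyme is Sfp with the accession as filed and its product quenches rhodamine fluorescence; 0% = enzyme reaction without inhibitor and -100% = no enzyme wells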
#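 Compounds were incubated with enzyme (final 15 nM) for 15 min at room temperature before substrate addition started the reaction. Fluorescence at 525 nm excitation, 598 nm emission was recorded immediately and after 30 minutes.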
# Gal4-VP16 FLuc: inhibits Gal4-VP16 luciferase reporter, ROR gamma counter-screen; Drosophila S2 Gal4-VP16 UAS-luciferase, luminescence, 20 h; Potency, µM (highest dose often 53.6 µM), inactives show at the top dose activity, negative = inhibition, usual class: inhibitors; 310,000 compounds, 3.5% hits; AID 2546;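 further: Gal4-VP16 expression switched on by copper sulfate through the metallothionein promoter; nearly all actives have a fitted effect of over 50% in size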
# RORg inh: blocks mouse ROR gamma transcriptional activity; 310,000 compounds, 5.4% hits; Potency, µM (top dose mostly 53.6 µM), for the others: top-dose activity change, negative = inhibition, usual class: inhibitors; AID 2551; Drosophila S2 Gal4-RORgamma UAS-luciferase reporter, 20 h; P51450; further: nearly all actives have a fitted effect of over 60% in size
#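 Schneider cells (Drosophila), stable Gal4 DBD–ROR gamma + UAS-luc; 1 hr cmpd preincubation; Cu2+ induction 700 uM final; 20 hr ambient; luminescence.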
# ALDH1A1 inh: inhibitors of human aldehyde dehydrogenase 1A1. Purified ALDH1A1, NADH fluorescence, propionaldehyde substrate. Potency, µM (titrated, usually from 75.3 µM), for inactives: at the highest dose activity, negative = inhibition, actives largely listed as inhibitors. 220,000 compounds, 7.3% hits; active means well fitted inhibition curve with a large enough effect, not every such curve was filed as active; inconclusive means small, poorly fitted or top-dose-only effect, or another doubt; inactive means no such curve, though single readings can be large or run the other way;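 further: plate controls were no enzyme wells and a reference inhibitor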
# Target sequence (P00352 whole entry, looked up): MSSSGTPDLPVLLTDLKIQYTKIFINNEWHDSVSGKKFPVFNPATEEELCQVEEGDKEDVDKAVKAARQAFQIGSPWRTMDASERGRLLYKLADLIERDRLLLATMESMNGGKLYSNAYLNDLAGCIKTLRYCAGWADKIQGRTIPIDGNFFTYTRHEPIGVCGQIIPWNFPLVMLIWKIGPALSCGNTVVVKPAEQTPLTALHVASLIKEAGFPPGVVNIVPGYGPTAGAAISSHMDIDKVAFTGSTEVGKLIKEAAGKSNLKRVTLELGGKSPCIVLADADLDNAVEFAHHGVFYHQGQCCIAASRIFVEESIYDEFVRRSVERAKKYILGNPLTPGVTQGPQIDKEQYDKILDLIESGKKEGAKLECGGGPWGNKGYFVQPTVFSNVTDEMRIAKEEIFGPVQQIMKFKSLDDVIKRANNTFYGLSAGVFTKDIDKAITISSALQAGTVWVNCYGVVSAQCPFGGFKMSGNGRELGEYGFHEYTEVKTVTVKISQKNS
# Active calls of the source: *; ? = inconclusive; · = no result given; [ ] = remark or other dose. Unless noted, the call rests on the fitted dose curve; in most records, active means well fitted curve in the direction sought with a large enough effect; inconclusive means small, poorly fitted or top-dose-only effect, or another doubt; inactive means no such curve, though single readings can be large; an effect the other way counts as inactive or inconclusive. Unless noted, on the % scale 0 is the no-effect control and ±100 the full control effect; potency means the concentration at half of the fitted maximal effect.
SMILES,PLK1 PBD block,Sfp PPTase inh,Gal4-VP16 FLuc,RORg inh,ALDH1A1 inh
CCCCCCCCN1C(=O)[C@H](CC(=O)NCC2CCCCC2)C[C@@]2(C(=O)OCC)CCC=C12,-7.4%,·,·,·,·
CC(=O)Nc1cccc(/C(C)=N/Nc2ccc(S(=O)(=O)Nc3ccccc3C(=O)O)cc2[N+](=O)[O-])c1,23.8µM*,·,·,·,·
C#CCOCCOCCOCCNc1nc(N2CCN(C(=O)[C@H]([C@@H](C)CC)n3cc([C@@H](N)CO)nn3)CC2)nc(N2CCN(C(=O)[C@H](Cc3cc4ccccc4[nH]3)n3cc([C@@H](N)C(C)CC)nn3)CC2)n1 (some centres undefined),·,50.1µM*,-11.5%,-19.3%,?
Cc1cccc(C)c1NC(=O)C1(C)CN(S(C)(=O)=O)CC(=O)N1CCc1c[nH]c2ccccc12 (centres undefined),-15.6%,·,·,·,·
CCCCC(=O)NC(c1ccc(N(C)C)cc1)c1ccc2cccnc2c1O (centres undefined),26.7µM*,10.9%,3.16µM*,5.01µM*,·
CO[C@@H]1/C=C\O[C@@]2(C)Oc3c(C)c(O)c4c(c3C2=O)C(=N[C@H]2CC[C@H](O)O[C@@H]2C)C=C(NC(=O)/C(C)=C\C(=O)[C@@H]2C[C@@H]2[C@@H](O)[C@H](C)[C@@H](O)[C@H](C)[C@H](OC(C)=O)[C@@H]1C)C4=O,·,·,·,·,-12.8%[13.5 µM]
Cc1c(Cl)cccc1NC(=S)N1CCN(C(=O)c2ccco2)CC1,-8.3%,5.2%,-12.2%,-18.3%,·
Brc1cccc(-c2nc3c4ccccc4ccn3c2Cc2ccsc2)c1,0.5%,·,·,·,·
COc1ccc(CC(N)c2csc(NC(=O)Nc3ccccc3-c3ccccc3)n2)cc1 (centres undefined),-1.1%,·,·,·,·
CC1(C(=O)NC(=S)N(CCC#N)c2ccccc2)CC1(Cl)Cl (centres undefined),-16.0%,-2.5%,?,12.6µM*,-8.1%
CCCCC(CC)CNC(=O)CCS(=O)(=O)c1cccc2nonc12 (centres undefined),-1.2%,1.9%,-0.3%,?,?
COc1ccc(NC(=S)NCc2ccc(F)cc2)cc1,-4.8%,10.9%,?,7.94µM*,·
C=C(C)C1CC=C(C)/C(=N\NC(=S)Nc2ccc(C)cc2)C1 (centres undefined),-4.6%,8.2%,4.47µM*,1.12µM*,?
COc1ccccc1NS(=O)(=O)c1cccc(-n2c(O)c(C=Nc3ccccc3C(=O)O)c3ccccc3c2=O)c1,29.9µM*,-5.4%,13.1%,43.6%,·
CC(C)(C)c1ccc(NC(=O)N2CCCN(c3ccc([N+](=O)[O-])cn3)CC2)cc1,-5.9%,-2.0%,-15.6%,11.1%,15.8µM*
Nc1nc2c(c(=O)[nH]1)CN(CCCN1CCOCC1)CN2,·,·,·,·,8.1%[13.5 µM]
Cc1cccc(Cn2cc(/C=C/[N+](=O)[O-])c3ccccc32)c1,-26.2%,-7.0%,?,?,?
CN1C(=O)/C(=C/c2ccccc2OCc2cccc(F)c2)NC1=S,-7.9%,5.4%,3.16µM*,3.98µM*,-11.8%
Cc1cc(C(=O)OCC(=O)c2cccs2)c2ccccc2n1,4.7%,0.4%,0.1%,4.6%,?
O=C(/C=C/[C@H]1O[C@@H](n2ccc(=O)[nH]c2=O)[C@H](O)[C@@H]1O)N[C@@H](Cc1ccccc1)C(=O)O,8.2%,·,·,·,·
CN(C)CCCN(C(=O)c1ccc(S(=O)(=O)N2CCc3ccccc3C2)cc1)c1nc2ccc(F)cc2s1,-11.4%,44.7µM*,11.2µM*,?,·
C#CCCCO/N=C1/C[C@@H](O)[C@@H](O)[C@@H]2[C@@H]3C(=O)N(C(C)(C)C)C(=O)[C@H]3CC[C@H]12,·,-9.2%,5.4%[10 µM],-12.8%[10 µM],5.6%[13.5 µM]
CCN=C1S/C(=C/c2ccc(-c3ccc(F)cc3)o2)C(=O)N1CC,-3.6%,56.2µM*,-9.1%,-22.7%,·
Brc1cc2c(cc1/C=N/Nc1nc3ccccc3s1)OCO2,-0.6%,-25.7%,?,4.47µM*,-2.9%
CN(C)c1cccc(-c2nnc(SCCCC#N)o2)c1,-8.2%,?,?,11.2µM*,4.8%
SMILES,PLK1 PBD block,Sfp PPTase inh,Gal4-VP16 FLuc,RORg inh,ALDH1A1 inh
Cc1ccc(NNC(N)=S)cc1Cl,-21.6%,12.6µM*,5.01µM*,?,·
O=C1S/C(=C\C=C\c2ccco2)C(=O)N1c1ccc(O)cc1,-8.3%,?,-2.0%,10.4%,17.8µM*
Cc1ccc(/C=C2/C(=O)ON=C2c2ccccc2)o1,0.67µM*,14.1µM*,-5.7%,-21.4%,-11.6%
COc1ccc(NC(=S)NCc2ccc(S(N)(=O)=O)cc2)c(OC)c1,?,31.6µM*,-0.9%,2.8%,?
CCCOC(=O)c1ccc(NC(=O)c2c(Cl)ccc(Cl)c2OC)cc1,-11.8%,10.2%,?,?,?
O=C(CC1CC2CCC1C2)N1CCN(S(=O)(=O)c2ccc(C(F)(F)F)cc2)CC1 (centres undefined),5.4%,·,·,·,·
COC(=O)C[C@@H]1C=C[C@H](NC(=O)c2cnccn2)[C@@H](CO)O1,-11.6%,·,·,·,·
Cc1ccc(C)c(NC(=S)c2nc3ccccc3s2)c1,8.44µM*,?,0.708µM*,0.398µM*,?
CCOC(=O)c1c(NC(=O)c2ccoc2C)sc2c1CCC2,-16.0%,25.1µM*,7.8%,9.4%,?
Cc1cccnc1NC(=O)CNC(=O)c1cccs1,-6.1%,·,·,·,·
N#CC1=C(N)SC(N)=C(C#N)C1c1ccc([N+](=O)[O-])cc1,9.47µM*,5.01µM*,?,?,10µM*
Cc1cccc(NC(=S)NC(=O)C(c2ccccc2)c2ccccc2)n1,-8.2%,·,·,·,·
CCNC(=S)NC1CC2CCC(C1)N2Cc1ccccc1 (centres undefined),-9.2%,1.6%,7.7%,3.7%,8.0%
C[C@H](CO)N1C[C@H](C)[C@@H](CN(C)S(=O)(=O)c2cccs2)Oc2c(NS(=O)(=O)c3ccccc3)cccc2C1=O,-2.6%,·,·,·,·
C[n+]1c2n(c3ccccc31)N=C(c1ccc(Br)cc1)CS2,-11.9%,-16.3%,-3.1%[0.365 µM],17.4%,17.8µM*
O=S1(=O)N=C(Oc2cccc3ccccc23)c2ccccc21,-17.2%,13.8%,-16.3%,31.9%,?
COc1ccc(NC(=O)CSc2nnc3n2CCCCC3)cc1S(=O)(=O)N(C)C,-11.0%,·,·,·,·
CCCCC/C=C\C/C=C\C/C=C\C/C=C\CCCC(=O)O[C@@H](CO)COCCCCCCCCCCCCCCCC,·,13.7%,-15.6%,-3.7%,2.0%
C=C(Br)CN(C)CC(=C)Br,·,·,·,·,-3.0%[13.5 µM]
CCNC(=S)Nc1cc(Cl)ccc1Oc1ccccc1,-3.4%,1.4%,10µM*,4.47µM*,-2.0%
CN(c1ccccc1)S(=O)(=O)c1cccc(NC(=O)c2ccc(=O)[nH]n2)c1,-18.5%,·,·,·,·
COc1cc(-c2nc3cnccn3c2Nc2ccc(C(C)C)cc2)ccc1O,-1.6%,11.4%,10µM*,14.1µM*,6.0%
COc1cccc(CN(Cc2cccnc2)S(=O)(=O)c2ccc(-n3cnnn3)c(C)c2)c1,-9.6%,-12.2%,?,-1.7%,25.1µM*
N#Cc1c(-c2ccncc2)c2c([nH]c1=S)CCCC2,26.7µM*,5.01µM*,-9.8%,19.5%,?
Cc1c(NC(=O)Oc2ccccc2)sc(=S)n1C,15µM*,56.2µM*,0.6%,-33.5%,?
Cc1ccc(S(=O)(=O)NC(=O)C2(C)CCN2C(=O)CCc2ccc(Cl)cc2Cl)nc1 (centres undefined),-6.0%,·,·,·,·
O=C(CSc1nc2[nH]c(=O)cc(O)c2s1)Nc1nncs1,29.9µM*,·,·,·,·
COC(=O)C1=C[C@@H](C(=O)OC)C2C3=C(C(=O)[C@@]2(C)NC(=O)c2ccccc2)[C@H](C)[C@@H]2C(=O)NC(=O)[C@@H]2[C@@H]3C1 (some centres undefined),·,2.3%,8.7%,-6.0%,·
COc1ccccc1NC(=S)NCC1CCC(CNC(=S)Nc2ccccc2OC)CC1 (centres undefined),-2.0%,24.2%,-10.8%,-27.6%,·
